High-throughput results (PubChem)
Rows were chosen to be rich in hits. Some 4.3% of all compounds tested hit in one or more screens of this group.
NadD inh: blocks S. aureus nicotinate mononucleotide adenylyltransferase. inhibition, % at 20 µM. purified NadD enzyme, colorimetric absorbance read-out. 0.78% of 360,000 active; in the data active means inhibition above about 26%
FAS TE block: blocks the thioesterase domain of human fatty acid synthase; P49327; recombinant FAS-TE, OMFH fluorogenic substrate, fluorescence endpoint; inhibition, % at 15 µM; 0.67% of 360,000 active;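 active means compounds whose normalised, plate-corrected inhibition of enzyme fluorescence in the single-dose primary screen is 50% or more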
NR3A LBD binder: modulators (binders) of human NR3A ligand-binding domain. NR3A LBD differential scanning fluorimetry, Tm shift; 0% = protein alone, 100% = glycine-bound protein. Tm shift relative to glycine control, % at 25 µM. AID 1259313. 2.5% of 340,000 active;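 active means melting temperature shift of at least 10% of the positive control shift, at one fixed dose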
rCAG RNA binder: molecules binding r(CAG) RNA repeats; r(CAG) RNA repeat, TO-PRO-1 dye displacement fluorescence; inhibition, % at 3 µM; 1.3% of 370,000 active; AID 651821;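 active means inhibition above the plate cutoff, the mean of all test compounds on that plate plus 3 SD, cut at about 35% in these data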;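 further: higher means more dye released from RNA so lower well fluorescence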
FAS-TE conf: confirmation of human fatty acid synthase thioesterase inhibitors; shares compounds with FAS TE block; 45% of 2,300 active; inhibition, % at 15 µM; recombinant FAS-TE, OMFH fluorogenic substrate, fluorescence; AID 624325;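 active means compounds inhibiting the enzyme by at least 50% at 15 µM in any one of the replicates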
Large screens that a line does not name were inactive (follow-up assays come after a bar, where shown).

CCOC(=O)[C@H]1[C@H]2COc3ccc(C)cc3[C@@H]2N2C(=O)c3cc(Br)ccc3NC(=O)[C@@]12C	FAS TE block 57.2 | FAS-TE conf inactive
O=C(Nc1nc(-c2ccc(S(=O)(=O)N3CCCC3)cc2)cs1)C1COc2ccccc2O1 (stereo unspecified)	FAS TE block 89.6 | FAS-TE conf 43.1
Cc1ccc2c(c1)C1CS(=O)(=O)N(CC(C)C)CN1C2 (stereo unspecified)	none (no result: NadD inh, FAS TE block, NR3A LBD binder)
CN(c1ccccc1)S(=O)(=O)c1ccc(NC(=O)c2nc(S(C)(=O)=O)ncc2Cl)cc1	FAS TE block 58.4 | FAS-TE conf 68.2
O=C(NC1=NC2(C=C3CCCCC3n3c(=O)n(-c4ccccc4)c(=O)n32)CN1CC1CC1)c1ccccc1 (stereo unspecified)	none (no result: NadD inh, FAS TE block, NR3A LBD binder)
O=C(CN1CCN(S(=O)(=O)c2ccc(Cl)c(C(F)(F)F)c2)CC1)NC(=O)NC1CCCCC1	FAS TE block 76.8 | FAS-TE conf 20.2
CCN(CC(=O)Nc1c(F)cccc1F)C(=O)/C=C/c1ccc2ccccc2n1	none
O=C(NCCS(=O)(=O)N1CCN(c2ccccc2)CC1)c1ccc2c(c1)OCO2	none
CC(C)C[C@H]1COc2cc(NCCCN3CCOCC3)ccc2S(=O)(=O)N1	none (no result: NadD inh, FAS TE block, NR3A LBD binder)
COc1ccc(-c2csc(NC(=O)COc3ccc(N(C)S(=O)(=O)c4ccc(C)cc4)cc3)n2)cc1	FAS TE block 53.3 | FAS-TE conf inactive
CCn1cc(C(=O)NCCC2=CCCCC2)c(=O)c2cc(S(=O)(=O)N(C)C)ccc21	FAS TE block 80 | FAS-TE conf 82
COC(=O)[C@@]12CCCCC3=C1N(CCC3)C(=O)[C@H]2CC(=O)N1CCC(c2ccccc2)CC1	none (no result: NadD inh, FAS TE block, NR3A LBD binder)
CCC(CO)Nc1cccc2c1S(=O)(=O)N(Cc1cn(Cc3ccc(C(F)(F)F)cc3)nn1)Cc1ccccc1O2 (stereo unspecified)	none (no result: NadD inh, FAS TE block, NR3A LBD binder)
O=C(CSc1nc2ccccc2c(=O)n1-c1ccc(Cl)cc1)N/N=C/C=C/c1ccccc1[N+](=O)[O-]	FAS TE block 80 | FAS-TE conf inactive
CCCCNC(=O)C1CC(c2cccc([N+](=O)[O-])c2)=NO1 (stereo unspecified)	none
Cc1csc(NC(=O)C2CCN(S(=O)(=O)c3ccc4c(c3)oc(=O)n4C)CC2)n1	FAS TE block 58.9 | FAS-TE conf 67.8
COCCCNC(=O)c1nnn2c1nc(N)c1cc(Cl)ccc12	none (no result: NadD inh, FAS TE block, NR3A LBD binder)
Cc1ccc(NC(=S)N=Nc2c(O)n(C)c3ccc(S(=O)(=O)N4CCOCC4)cc23)cc1	FAS TE block 59 | FAS-TE conf inactive
CC(=O)c1c(O)c(C)c(O)c2c1OC1=CC(=O)/C(=C(/C)N)C(=O)C12C (stereo unspecified)	none (no result: NR3A LBD binder)
COC(=O)[C@]12C[C@H](CC(=O)N3CCN(C(=O)c4ccco4)CC3)C(=O)N(Cc3cccc4ccccc34)C1=C[C@H](C(C)(C)C)O[C@@H]2C	none (no result: NadD inh, FAS TE block, NR3A LBD binder)
COc1cc2c(cc1OC)C(=O)N1[C@H]3c4cc(C)ccc4OC[C@@H]3[C@H](c3ccccc3)[C@]1(C)C(=O)N2	FAS TE block 64.5 | FAS-TE conf inactive
C[C@@H]1CN([C@@H](C)CO)C(=O)CCCn2cc(nn2)CO[C@H]1CN(C)C(=O)Nc1ccc(-c2cccs2)cc1	none (no result: NadD inh, FAS TE block, NR3A LBD binder)
COc1ccc2cc3cc(C(=O)N4CCCC(C)C4)oc3nc2c1 (stereo unspecified)	FAS TE block 71 | FAS-TE conf 71
CCOC(=O)c1c(NC(=O)CSc2nc3cccnc3n2C)sc(C(C)=O)c1C	FAS TE block 79.6 (no result: rCAG RNA binder) | FAS-TE conf inactive
COc1cc(/C=C2/SC(=O)NC2=O)ccc1Oc1ccc([N+](=O)[O-])cc1[N+](=O)[O-]	none
CC(=O)N1c2ccccc2C(=O)NCC1C(=O)NC(C)(C)C (stereo unspecified)	none (no result: NadD inh, FAS TE block, NR3A LBD binder)
CCOC(=O)c1sc(NC(=O)CSc2nc3cccnc3n2C)nc1C	none
CCCC(=O)Nc1ccc(C(=O)Nc2cc(C(F)(F)F)ccc2Cl)cc1	none
CCCCNC(=O)NCC1CCN(Cc2ccc(OC)cc2)CC1	none (no result: NadD inh, FAS TE block, NR3A LBD binder)
O=C(N/N=C/c1ccccc1)NC1CCCCC1	none
COc1ccc([N+](=O)[O-])cc1/C=N/NC(=O)CNC(=O)C(c1ccccc1)c1ccccc1	none
COc1ccc([N+](=O)[O-])cc1NC(=O)Nc1ccccc1	FAS TE block 58 | FAS-TE conf 62
CCN(C(=O)COC(=O)c1ccc(Sc2ncn[nH]2)c([N+](=O)[O-])c1)c1ccccc1C	none (no result: NadD inh, FAS TE block, NR3A LBD binder)
C=CCn1c(=N)c(S(=O)(=O)c2ccc(C)c(C)c2)cc2c(=O)n3ccccc3nc21	FAS TE block 54.1 | FAS-TE conf inactive
O=S(=O)(c1ccc(-c2csc(Nc3ccc(F)cc3)n2)cc1)N1CCCC1	FAS TE block 65.2, NR3A LBD binder 23.6 | FAS-TE conf 45.7
Cc1ccccc1S(=O)(=O)N1C[C@H]2[C@H]3C(=O)N(C4CCCCC4)C(=O)[C@H]3CC(=O)[C@H]2[C@@H]1c1ccc(Cl)cc1	FAS TE block 73 (no result: NR3A LBD binder) | FAS-TE conf inactive
CCOC(=O)C1=C(C(=O)OCC)C2N(Cc3ccc(C#N)cc3)c3ccccc3[C@@]23C[C@@H](C(=O)OC)N(S(=O)(=O)c2ccc(C)cc2)C3=N1 (stereo partly specified)	none (no result: NadD inh, FAS TE block, NR3A LBD binder)
CC(=O)N1CCN(c2ccccc2NC(=O)c2ccc(-c3cccc([N+](=O)[O-])c3)o2)CC1	FAS TE block 66 | FAS-TE conf 42
CC#CCN1c2ccccc2[C@]23C[C@@H](C(=O)OC)N(C(=O)c4cc(C)oc4C)C2=NC(C(=O)OC)=C(C(=O)OC)[C@H]13	FAS TE block 58.6 | FAS-TE conf inactive
CCN(C[C@@H]1[C@@H](c2ccccc2)[C@H](CO)N1S(C)(=O)=O)C(=O)C1CCC1	none (no result: NadD inh, FAS TE block, NR3A LBD binder)
COc1cc(NS(=O)(=O)c2ccc(NC(=O)c3cccs3)cc2)nc(OC)n1	none
COC(=O)[C@H](CC(C)C)N(Cc1cn(Cc2ccccc2)nn1)S(=O)(=O)c1ccc(F)cc1Br	none (no result: NadD inh, FAS TE block, NR3A LBD binder)
CN[C@H]1C[C@@H](c2ccccc2Br)N(C(C)=O)C[C@H]1CO	none (no result: NadD inh, FAS TE block, NR3A LBD binder)
CN(C(=O)c1cccc(NC(=O)Cc2ccc(NC(=O)C3CCCN(S(=O)(=O)c4cccc([N+](=O)[O-])c4)C3)cc2)c1)C1CCCC1 (stereo unspecified)	FAS TE block 68.9, NR3A LBD binder 10.0 | FAS-TE conf inactive
Cc1cc(C)c(S(=O)(=O)Nc2cc(SCC(=O)O)c(O)c3ccccc23)cc1C	none (no result: NadD inh, FAS TE block, rCAG RNA binder)
CCOC(=O)c1cc2c(=O)n3ccccc3nc2n(C(C)C)c1=NC(=O)c1c(-c2c(F)cccc2Cl)noc1C	FAS TE block 94 | FAS-TE conf inactive
FC(F)(F)c1cccc(N2CCN(C(=S)NC3CCCCC3)CC2)c1	FAS TE block 51 | FAS-TE conf inactive
O=C1OCCN1C(=O)[C@H]1[C@H](c2ccc(F)cc2)C(c2ccc(F)cc2)=NN1c1ccccc1	FAS TE block 73.6 | FAS-TE conf inactive
COc1ccc(-c2csc(NC(=O)c3ccc(S(=O)(=O)N4CCc5ccccc5C4)cc3)n2)cc1	none
COc1cc(/C=C2\SC(=S)N(CC(=O)Nc3cccnc3)C2=O)cc(OC)c1OC	none
